Where “and” joins values, the source holds several entries; their conditions need not be identical. Equal values may be shown once. Among all 5,500 compounds or so, about 2,000 (36%) were called active. Roughly 18% stayed inconclusive and do not appear here. Cut-off read from the data, not from the text of the source: active = normalized growth mostly below about 0.91 (no sharp cut-off); inconclusive = no clear call, values can overlap the other calls; inactive = mostly above about 0.92. Some of the results follow.
Experiment: chemical genetic growth profiling, strain panel (AID 1159580);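 note: tested at 20 µM; growth read once vehicle control cultures reached saturation at 30 °C; 1 = growth at the plate median or of vehicle wells; lower values mean less growth of the strain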
Conditions: S. cerevisiae deletion strains, growth OD

Measured: normalized growth

Cc1cc(N)c2ccccc2[n+]1CCCCCCCCCC[n+]1c(C)cc(N)c2ccccc21
active: locus YAL013W, strain DEP1, hits give low values 0.0603 | locus YAL021C, strain ccr4, hits give low values 0.0693 | locus YAL026C, strain drs2, hits give low values 0.0714 | locus YAL030W, strain snc1, hits give low values 0.0625 | locus YAL040C, strain CLN3, hits give low values 0.0761 | locus YBL061C, strain skt5, hits give low values 0.066 | locus YBR009C, strain hhf1, hits give low values 0.0696 | locus YBR021W, strain FUR4, hits give low values 0.0907 | locus YBR023C, strain chs3, hits give low values 0.0647 | locus YBR171W, strain sec66, hits give low values 0.0836 | locus YBR229C, strain ROT2, hits give low values 0.0499 | locus YBR231C, strain swc5, hits give low values 0.0655 | locus YBR279W, strain paf1, hits give low values 0.105 | locus YCL011C, strain gbp2, hits give low values 0.0611 | locus YCL016C, strain dcc1, hits give low values 0.0686 | locus YCL029C, strain bik1, hits give low values 0.0664 | locus YCL061C, strain MRC1 (second series), hits give low values 0.0482 | locus YCL061C, strain MRC1, hits give low values 0.0691 | locus YCL069W, strain vba3, hits give low values 0.0657 | locus YCR088W, strain abp1, hits give low values 0.0654 | locus YDL005C, strain med2, hits give low values 0.0789 | locus YDL035C, strain GPR1, hits give low values 0.0543 | locus YDL040C, strain nat1, hits give low values 0.0635 | locus YDL074C, strain BRE1, hits give low values 0.0853 | locus YDL101C, strain DUN1, hits give low values 0.0584 | locus YDL134C, strain PPH21, hits give low values 0.0503 | locus YDL185W, strain tfp1, hits give low values 0.0607 | locus YDL192W, strain arf1, hits give low values 0.0659 | locus YDR001C, strain nth1, hits give low values 0.0643 | locus YDR069C, strain doa4, hits give low values 0.0664 | locus YDR101C, strain arx1, hits give low values 0.0626 | locus YDR137W, strain rgp1, hits give low values 0.0886 | locus YDR150W, strain NUM1, hits give low values 0.0524 | locus YDR159W, strain sac3, hits give low values 0.0966 | locus YDR162C, strain NBP2, hits give low values 0.0484 | locus YDR195W, strain ref2 0.14 | locus YDR297W, strain sur2, hits give low values 0.0628 | locus YDR318W, strain mcm21, hits give low values 0.0702 | locus YDR334W, strain swr1, hits give low values 0.0697 | locus YDR335W, strain msn5, hits give low values 0.0637 | locus YDR363W, strain ESC2, hits give low values 0.0798 | locus YDR388W, hits give low values 0.0589 | locus YDR392W, strain spt3, hits give low values 0.104 | locus YDR502C, strain sam2, hits give low values 0.066 | locus YEL003W, strain gim4, hits give low values 0.0587 | locus YEL037C, strain rad23, hits give low values 0.06 | locus YEL061C, strain CIN8 (second series), hits give low values 0.066 | locus YEL061C, strain CIN8, hits give low values 0.0508 | locus YER002W, strain NOP16, hits give low values 0.0717 | locus YER015W, strain faa2, hits give low values 0.064 | locus YER016W, strain bim1, hits give low values 0.0649 | locus YER110C, hits give low values 0.0798 | locus YER111C, strain swi4, hits give low values 0.0774 | locus YER155C, strain BEM2 (second series), hits give low values 0.0923 | locus YER155C, strain BEM2, hits give low values 0.0729 | locus YER167W, strain BCK2, hits give low values 0.0524 | locus YFR010W, strain ubp6, hits give low values 0.0738 | locus YGL078C, strain dbp3, hits give low values 0.0809 | locus YGL086W, strain mad1, hits give low values 0.0599 | locus YGL167C, strain pmr1, hits give low values 0.0819 | locus YGL173C, strain kem1, hits give low values 0.0682 | locus YGL227W, strain vid30, hits give low values 0.0671 | locus YGL240W, strain doc1, hits give low values 0.0823 | locus YGL248W, strain PDE1, hits give low values 0.0477 | locus YGL253W, strain hxk2, hits give low values 0.0575 | locus YGR078C, strain PAC10, hits give low values 0.0515 and 0.0686 | locus YGR135W, strain pre9, hits give low values 0.0652 | locus YGR229C, strain SMI1, hits give low values 0.0559 | locus YGR252W, strain gcn5, hits give low values 0.156 | locus YHR013C, strain ard1, hits give low values 0.116 | locus YHR027C, strain rpn1, hits give low values 0.0661 | locus YHR030C, strain SLT2, hits give low values 0.0523 | locus YHR079C, strain IRE1 (second series), hits give low values 0.0634 | locus YHR094C, strain hxt1, hits give low values 0.0669 | locus YHR129C, strain ARP1, hits give low values 0.087 | locus YHR142W, strain chs7, hits give low values 0.0778 | locus YHR200W, strain rpn10, hits give low values 0.0666 | locus YIL066C, strain RNR3, hits give low values 0.0524 | locus YIL073C, strain SPO22, hits give low values 0.118 | locus YIL125W, strain kgd1, hits give low values 0.0847 | locus YIR030C, strain dcg1, hits give low values 0.0641 | locus YJL092W, strain hpr5, hits give low values 0.062 | locus YJL095W, strain BCK1 (second series), hits give low values 0.0654 | locus YJL095W, strain BCK1, hits give low values 0.0618 | locus YJL115W, strain asf1, hits give low values 0.0762 | locus YJL129C, strain trk1, hits give low values 0.0876 | locus YJL134W, strain LCB3, hits give low values 0.0487 | locus YJL154C, strain vps35, hits give low values 0.0637 | locus YJL164C, strain tpk1, hits give low values 0.0693 | locus YJL166W, strain qcr8, hits give low values 0.0646 | locus YJL168C, strain set2, hits give low values 0.064 | locus YJL187C, strain SWE1 (second series), hits give low values 0.0504

Source: PubChem BioAssay AID1159580 (chemical genetic matrix, 2015)
